Values without a mark were called inactive.
Each molecule was assayed on Pseudomonas aeruginosa PA14 dppBCDF deletion mutant (assay: respiration area under curve with compound as sole nitrogen source, 24 h (OmniLog AUC (arbitrary units)); higher = more respiration / better utilisation as nitrogen source, active = 2000 or more; extreme values may be limits of the assay).
Protocol: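 Biolog Phenotype MicroArray plates PM6-PM8: each di/tripeptide is the sole nitrogen source. Tetrazolium reduction was read in the OmniLog every 15 min for 24 h at 37°C and summarised as area under the respiration curve (arbitrary units). Values below 2000 count as no respiration. Strain is the dipeptide ABC transporter deletion mutant.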

SMILES	respiration area under curve
NC(=O)C[C@H](N)C(=O)N[C@@H](CCC(=O)O)C(=O)O (plate: PM6)	1590
CC(C)C[C@H](N)C(=O)N1CCC[C@H]1C(=O)O (plate: PM8)	0
NC(=O)CC[C@H](N)C(=O)N[C@@H](CCC(=O)O)C(=O)O (plate: PM8)	3750 (active)
CSCC[C@H](N)C(=O)N[C@@H](CCC(=O)O)C(=O)O (plate: PM7)	0
CC(C)[C@H](NC(=O)[C@@H](N)Cc1ccc(O)cc1)C(=O)O (plate: PM8)	5040 (active)
C[C@H](NC(=O)[C@@H](N)CCCN=C(N)N)C(=O)O (plate: PM6)	8890 (active)
CC(C)C[C@H](NC(=O)[C@@H](N)C(C)C)C(=O)O (plate: PM7)	3160 (active)
CC(C)[C@H](NC(=O)[C@@H](N)CC(N)=O)C(=O)O (plate: PM6)	4910 (active)
CC[C@H](C)[C@H](N)C(=O)N1CCC[C@H]1C(=O)O (plate: PM6)	0
CC(C)[C@H](N)C(=O)N[C@@H](C)C(=O)O (plate: PM8)	207
CC(C)[C@@H](NC(=O)CN)C(=O)O (plate: PM8)	0
C[C@H](N)C(=O)N[C@@H](CC(N)=O)C(=O)O (plate: PM6)	6980 (active)
CSCC[C@H](N)C(=O)N1CCC[C@H]1C(=O)O (plate: PM7)	0
N[C@@H](CO)C(=O)NCC(=O)O (plate: PM7)	1360
CC(C)[C@H](N)C(=O)N[C@@H](CCCN=C(N)N)C(=O)O (plate: PM7)	11700 (active)
CSCC[C@H](NC(=O)[C@@H](N)[C@@H](C)O)C(=O)O (plate: PM7)	204
C[C@H](N)C(=O)N[C@@H](CCC(N)=O)C(=O)O (plate: PM8)	3540 (active)
CC[C@H](C)[C@H](N)C(=O)N[C@@H](CCCN=C(N)N)C(=O)O (plate: PM6)	8420 (active)
CC(C)[C@H](NC(=O)[C@@H](N)Cc1c[nH]c2ccccc12)C(=O)O (plate: PM8)	0
NC(N)=NCCC[C@H](N)C(=O)N[C@@H](CO)C(=O)O (plate: PM6)	8440 (active)

SMILES	respiration area under curve
CC[C@H](C)[C@H](NC(=O)[C@@H](N)Cc1ccc(O)cc1)C(=O)O (plate: PM8)	5950 (active)
NC(=O)CC[C@H](NC(=O)[C@@H](N)Cc1ccc(O)cc1)C(=O)O (plate: PM7)	10600 (active)
CC(C)C[C@H](N)C(=O)N[C@H](CC(C)C)C(=O)O (plate: PM8)	0
CC[C@H](C)[C@H](N)C(=O)N[C@@H](C)C(=O)O (plate: PM6)	88.8
CSCCC(N)C(=O)NC(CCSC)C(=O)O (stereo not given) (plate: PM7)	0
CCC(C)C(N)C(=O)NC(CC(N)=O)C(=O)O (stereo not given) (plate: PM8)	488
C[C@H](NC(=O)[C@@H](N)Cc1c[nH]c2ccccc12)C(=O)O (plate: PM7)	744
NCC(=O)N[C@@H](CC(=O)O)C(=O)O (plate: PM8)	6.75
NC(=O)C[C@H](NC(=O)[C@@H]1CCCN1)C(=O)O (plate: PM8)	5910 (active)
CSCC[C@H](N)C(=O)N[C@@H](Cc1ccccc1)C(=O)O (plate: PM7)	85
CC[C@H](C)[C@H](NC(=O)[C@@H](N)CCCN=C(N)N)C(=O)O (plate: PM6)	8310 (active)
O=C(O)[C@H](Cc1c[nH]c2ccccc12)NC(=O)[C@@H]1CCCN1 (plate: PM8)	358
CC(C)C[C@H](NC(=O)[C@@H](N)CC(C)C)C(=O)O (plate: PM6)	1380
C[C@H](N)C(=O)N[C@@H](C)C(=O)N[C@@H](C)C(=O)O (plate: PM8)	6480 (active)
CSCC[C@H](N)C(=O)N[C@@H](Cc1ccc(O)cc1)C(=O)O (plate: PM8)	55.2
CC(C)[C@H](NC(=O)[C@@H](N)CCCN=C(N)N)C(=O)O (plate: PM6)	7970 (active)
C[C@H](NC(=O)[C@@H](N)CCC(=O)O)C(=O)O (plate: PM8)	51.5
NCC(=O)NCC(=O)N[C@@H](Cc1ccccc1)C(=O)O (plate: PM8)	0
NC(=O)CC[C@H](NC(=O)[C@@H](N)CCCN=C(N)N)C(=O)O (plate: PM6)	9270 (active)
C[C@@H](NC(=O)CN)C(=O)O (plate: PM8)	0

Reference: the supplement of paper PMC4206461
